Hit rate of the full screen: of about 230,000 compounds, about 1,500 (0.65%) were called active. The sample holds actives, similar compounds and a random draw of the others, so the mix is not that of the screen.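 How the source made its calls: active means pattern-corrected inhibition of lipid staining of at least 50% with the nuclear-stain viability signal not falling by more than 50%; inactive means the rest, inconclusive results apart.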

This assay is described as follows: TAG lipid buildup reduction in H9c2 cells – cell-based, uHTS, fluorescence, primary screen (AID 651582).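 On inhibition: 0% = DMSO wells and 100% = triacsin C control wells.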 Particulars: Nile Red lipid (TAG) fluorescence, at 12.5 µM, cells loaded with 200 µM oleic acid; DAPI nuclei signal change (viability), lower = more cytotoxic: measured here: DAPI nuclei count viability; inhibition: stronger effect = higher value.
On to `CC(C)(C)OC(=O)C[C@@H]1C/C=C\C[C@@H](CC(=O)N(CCO)Cc2ccccc2)C(=O)N[C@H](Cc2ccccc2)COC1=O`, for which the DAPI nuclei signal change (viability), lower = more cytotoxic is -3.76% and the inhibition is 9.88% (inactive).
The like results for `COc1ccc(S(=O)(=O)N2CCCCC2c2cc(C(=O)NCc3ccc(F)cc3)no2)cc1` (stereo not given) were, in that order, -7.14% and 11.8% (inactive).
The like results for `COc1ccc(CCNC(=O)CCCCn2c(=O)[nH]c3ccccc3c2=O)cc1OC` were, in that order, -8.64% and 21.8% (inactive).
The like results for `CN(CC1CCCO1)S(=O)(=O)c1ccc(C(=O)Nc2ccc([N+](=O)[O-])cc2)cc1` (stereo not given) were, in that order, 3.29% and -15.4% (inactive).
On to `Cc1cc(C)cc(NC(=O)NCc2ccccn2)c1`, for which the DAPI nuclei signal change (viability), lower = more cytotoxic was 7.71% and the inhibition is -29.5% (inactive).
On to `Cc1cccc(NC(=O)c2ccc([N+](=O)[O-])o2)c1`, for which the DAPI nuclei signal change (viability), lower = more cytotoxic is -57.9% and the inhibition is 80.8% (inactive).
For the molecule `CCCn1c(N)c(C(=O)CSc2nnc(Cc3cccs3)n2C2CC2)c(=O)[nH]c1=O`, the DAPI nuclei signal change (viability), lower = more cytotoxic was -3.34% and the inhibition is 5.02% (inactive).
For `CC1C(=O)N(Cc2cn(CC3CCCCC3)nn2)CCS(=O)(=O)N1Cc1ccc(-c2cccc(N(C)C)c2)cc1` (stereo not given) the same measures were -0.553% and -17.1% (inactive).
The like results for `CCCCCCCCNS(=O)(=O)CCNC1CCCCC1` were, in that order, -4.65% and 5.91% (inactive).
For `O=C(NCCN1CCOCC1)c1ccc2c(c1)ncn2C1CCCC1`, the DAPI nuclei signal change (viability), lower = more cytotoxic is 1.89% and the inhibition is -0.366% (inactive).
For the molecule `CCCOc1ccccc1C1CC(=O)Nc2cc3c(cc21)OCO3` (stereo not given), the DAPI nuclei signal change (viability), lower = more cytotoxic was determined as -7.65% and the inhibition was 28.7% (inactive).
The like results for `CCCCN(C=O)c1c(CC)nc2c(OCc3ccccc3C(=O)OC)cccn12` were, in that order, -7.9% and 4.1% (inactive).
Turning to `NC(=O)c1ccccc1N(Cc1ccccc1)S(=O)(=O)c1ccccc1`, the DAPI nuclei signal change (viability), lower = more cytotoxic was -8.47% and the inhibition is 2.63% (inactive).
For `COc1cc(NC(=O)c2[nH]cnc2C(N)=O)cc(C(=O)Nc2cccc(C(F)(F)F)c2)c1` the same measures were -14.2% and 53.7% (active).
For `O=C(CSc1n[nH]c(=O)n1-c1ccccc1)Nc1ccccc1C(F)(F)F` the same measures were 4.07% and 6.49% (inactive).
On to `C/C(=N\Nc1ccc(Cl)nn1)c1ccccc1O`, for which the DAPI nuclei signal change (viability), lower = more cytotoxic was -30.3% and the inhibition was 59.1% (active).
For `COc1cccc(NC(=O)c2cc(S(=O)(=O)N3CCc4ccccc43)cn2C)c1` the same measures were -2.57% and -1.15% (inactive).
Turning to `COc1ccc(S(=O)(=O)N2CCN(CC(=O)NCC3(N4CCOCC4)CCCCC3)CC2)cc1`, the DAPI nuclei signal change (viability), lower = more cytotoxic came to -5.18% and the inhibition is -1.89% (inactive).
For `CCNC(=O)C1(C)CCCN(C(=O)c2c(C)noc2C)C1` (stereo not given) the same measures were 4.88% and -5.1% (inactive).
Take `CCCn1c(N)c(C(=O)CSc2nnc3n2CCCCC3)c(=O)[nH]c1=O`: the DAPI nuclei signal change (viability), lower = more cytotoxic turned out to be 5.45% and the inhibition is -8.3% (inactive).
As for `COc1ccc(Cc2nnc(N/N=C/c3ccccc3O)[nH]c2=O)cc1OC`, the DAPI nuclei signal change (viability), lower = more cytotoxic is -27% and the inhibition was 50.4% (active).
Consider `CCN1C[C@@H]2[C@@H]3C(=O)N(Cc4ccccc4)C(=O)[C@@H]3[C@](C)(C1=O)N2C(=O)c1ccc(C(C)(C)C)cc1`, for which the DAPI nuclei signal change (viability), lower = more cytotoxic amounted to -6.19% and the inhibition was 19.2% (inactive).
For `C=CCOC(=O)N1CCC2CC1c1cc(-c3ccc(OC)cc3)ccc12` (stereo not given) the same measures were 8.41% and -34.5% (inactive).
As for `CC(=O)c1cccc(-c2cnc3c(NC=O)cc(-c4cccc(C(=O)N(C)C)c4)cn23)c1`, the DAPI nuclei signal change (viability), lower = more cytotoxic came to -7.72% and the inhibition is 11.7% (inactive).
For `COc1cccc2sc(N(CCCN(C)C)C(=O)C(c3ccccc3)c3ccccc3)nc12` the same measures were -45.3% and 117% (active).
For `CCCNC(=O)c1cc(C2CCCCN2S(=O)(=O)c2cn(C)cn2)on1` (stereo not given) the same measures were 4.91% and 3.78% (inactive).
For `O=C(NN=Cc1ccccc1)c1ccccc1` the same measures were 1.87% and -3.23% (inactive).
Take `NNC(=O)c1nnn(-c2nonc2N)c1CN1CCCC1`: the DAPI nuclei signal change (viability), lower = more cytotoxic came out at -4.78% and the inhibition was -6.85% (inactive).
The like results for `COc1ccc(-c2cc(C(F)(F)F)nc(S(C)(=O)=O)n2)cc1OC` were, in that order, -22.6% and 52.7% (active).
The like results for `CC(=O)Nc1ccc(-c2ccnc3c2CC(C(=O)NC(C)C)O3)cc1` (stereo not given) were, in that order, -1.71% and -1.68% (inactive).
For `O=C(OC12CC3CC(CC(C3)C1)C2)c1ccc(NCc2cc(O)ccc2O)cc1` the same measures were -61.6% and 111% (inactive).
Regarding `Cc1ccc(Cc2c(-c3ccccc3)nc3ccc(Cl)cn23)cc1`, the DAPI nuclei signal change (viability), lower = more cytotoxic was 0.00442% and the inhibition was -0.293% (inactive).
On to `CCOC(=O)c1cc(-c2sc(NC(=O)c3ccccc3)nc2C)n(Cc2ccccc2)n1`, for which the DAPI nuclei signal change (viability), lower = more cytotoxic is -2.4% and the inhibition was 44.7% (inactive).
Take `O=C1c2ccccc2C(=O)c2c1cccc2N1CCN(Cc2ccccc2)CC1`: the DAPI nuclei signal change (viability), lower = more cytotoxic was 4.09% and the inhibition was 114% (active).
On to `CCN1CCN(C(=O)c2ccccc2N(C)S(=O)(=O)c2ccc(C)cc2)CC1`, for which the DAPI nuclei signal change (viability), lower = more cytotoxic is -0.758% and the inhibition is 7.33% (inactive).
In the case of `O=[N+]([O-])c1cccc(C=NN=Cc2ccccc2O)c1`, the DAPI nuclei signal change (viability), lower = more cytotoxic amounted to -6.09% and the inhibition is 3.14% (inactive).
For `COc1ccc(OCCNC(=O)c2cc(C3CC3)nc3c2cnn3C(C)C)cc1` the same measures were -4.88% and -39.8% (inactive).
With `COc1ccc(Nc2ccc3ccccc3c2)cc1`, the DAPI nuclei signal change (viability), lower = more cytotoxic is 8.55% and the inhibition was 8.64% (inactive).
As for `O=CNc1cc(-c2ccc(C(=O)N3CCOCC3)cc2)cn2c(-c3ccc(F)cc3)cnc12`, the DAPI nuclei signal change (viability), lower = more cytotoxic was -10.1% and the inhibition was 16.1% (inactive).
The like results for `CN(C)C(=O)c1cccc(-c2cnc3c(NC=O)cc(-c4ccc(C(=O)N5CCOCC5)cc4)cn23)c1` were, in that order, -40.1% and 52.5% (active).

The term inhibition denotes the drop in the measured response relative to a control, in per cent.

The values above are taken from PubChem BioAssay AID651582 (Sanford-Burnham Center for Chemical Genomics, 2012).
